Test results as given in ChEMBL document CHEMBL3988442, “University of Dundee, Small-Polar-MMV Screening Library” (2021).
“And” between values parts separate entries of the source, which are not always exact repeats. Equal entries are not always repeated. For some assays here: Results with a measured potency or affinity are listed apart.

Key:
Parameters in all cases: scale not given: direction of the effect not stated beside the values
[1] = biological target: Protein translocase subunit SecA (Escherichia coli (strain K12)) (UniProt P10408); assay: Assay to Identify E. coli SecA ATPase Inhibitors; assay type: functional; conditions: 30 µM
Protein translocase subunit SecA (Escherichia coli (strain K12)), sequence (P10408 whole entry): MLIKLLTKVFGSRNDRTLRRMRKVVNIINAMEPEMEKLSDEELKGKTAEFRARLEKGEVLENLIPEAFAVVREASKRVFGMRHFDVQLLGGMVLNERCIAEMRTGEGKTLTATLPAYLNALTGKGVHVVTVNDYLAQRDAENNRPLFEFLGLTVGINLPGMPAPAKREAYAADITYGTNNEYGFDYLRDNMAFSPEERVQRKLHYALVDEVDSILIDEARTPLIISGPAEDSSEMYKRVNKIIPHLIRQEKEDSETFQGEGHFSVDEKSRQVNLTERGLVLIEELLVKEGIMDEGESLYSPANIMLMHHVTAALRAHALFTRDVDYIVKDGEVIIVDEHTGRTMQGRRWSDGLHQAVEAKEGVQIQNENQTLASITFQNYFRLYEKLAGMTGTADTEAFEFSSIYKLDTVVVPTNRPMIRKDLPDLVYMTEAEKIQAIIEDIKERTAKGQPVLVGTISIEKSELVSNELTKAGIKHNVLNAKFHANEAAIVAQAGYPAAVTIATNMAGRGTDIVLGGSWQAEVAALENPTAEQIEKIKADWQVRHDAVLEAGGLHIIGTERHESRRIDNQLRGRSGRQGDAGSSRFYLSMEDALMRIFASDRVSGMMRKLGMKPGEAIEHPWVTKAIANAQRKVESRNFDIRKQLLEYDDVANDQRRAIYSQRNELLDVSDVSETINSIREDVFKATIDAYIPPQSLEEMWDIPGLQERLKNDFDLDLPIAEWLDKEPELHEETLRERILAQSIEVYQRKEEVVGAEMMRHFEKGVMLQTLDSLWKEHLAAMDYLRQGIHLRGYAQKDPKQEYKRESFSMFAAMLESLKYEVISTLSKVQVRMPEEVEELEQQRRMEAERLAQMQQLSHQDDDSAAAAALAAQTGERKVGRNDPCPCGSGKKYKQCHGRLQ

[2] = biological target: T1, Ubiquitin-activating enzyme e1, putative (Leishmania donovani (strain BPK282A1)) (UniProt E9BSI1); assay: Leishmania donovani Ubiquitin Activating Enzyme (LdE1); assay type: functional; conditions: 30 µM
T1 sequence (whole entry): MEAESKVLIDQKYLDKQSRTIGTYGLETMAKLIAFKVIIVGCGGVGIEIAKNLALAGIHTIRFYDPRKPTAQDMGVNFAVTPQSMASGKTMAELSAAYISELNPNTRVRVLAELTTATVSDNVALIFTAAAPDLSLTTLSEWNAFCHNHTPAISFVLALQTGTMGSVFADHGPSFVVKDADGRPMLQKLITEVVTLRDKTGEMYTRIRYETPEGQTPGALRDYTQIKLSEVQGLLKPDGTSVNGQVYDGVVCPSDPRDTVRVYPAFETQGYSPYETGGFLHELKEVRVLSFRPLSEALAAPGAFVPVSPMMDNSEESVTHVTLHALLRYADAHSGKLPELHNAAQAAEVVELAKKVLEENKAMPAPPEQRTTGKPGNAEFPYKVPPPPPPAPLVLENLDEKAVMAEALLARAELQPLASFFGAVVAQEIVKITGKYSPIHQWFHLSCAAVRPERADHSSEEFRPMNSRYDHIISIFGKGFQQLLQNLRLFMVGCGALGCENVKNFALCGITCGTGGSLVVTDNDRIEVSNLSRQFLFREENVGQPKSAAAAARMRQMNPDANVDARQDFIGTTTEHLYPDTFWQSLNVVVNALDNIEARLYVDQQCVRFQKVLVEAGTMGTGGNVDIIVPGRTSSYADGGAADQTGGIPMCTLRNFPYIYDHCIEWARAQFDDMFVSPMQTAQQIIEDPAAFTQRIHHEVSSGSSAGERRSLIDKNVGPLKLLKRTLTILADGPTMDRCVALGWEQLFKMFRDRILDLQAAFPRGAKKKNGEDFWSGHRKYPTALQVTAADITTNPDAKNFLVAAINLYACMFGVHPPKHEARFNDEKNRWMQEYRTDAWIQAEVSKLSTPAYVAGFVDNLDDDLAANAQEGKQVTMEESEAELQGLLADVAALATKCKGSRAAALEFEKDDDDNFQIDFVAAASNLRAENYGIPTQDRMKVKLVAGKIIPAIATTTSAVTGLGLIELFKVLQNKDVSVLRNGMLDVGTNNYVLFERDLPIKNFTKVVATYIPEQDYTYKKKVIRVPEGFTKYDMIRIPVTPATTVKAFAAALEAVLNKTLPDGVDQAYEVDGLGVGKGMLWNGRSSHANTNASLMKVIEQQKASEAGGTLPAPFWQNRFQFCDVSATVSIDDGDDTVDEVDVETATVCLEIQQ

[3] = biological target: Sialic acid-binding Ig-like lectin 9 (Homo sapiens) (UniProt Q9Y336); assay: Hs-Siglec9 ALPHAscreen SOP 20170721; conditions: 10 µM
Sialic acid-binding Ig-like lectin 9 (Homo sapiens), sequence (Q9Y336 whole entry): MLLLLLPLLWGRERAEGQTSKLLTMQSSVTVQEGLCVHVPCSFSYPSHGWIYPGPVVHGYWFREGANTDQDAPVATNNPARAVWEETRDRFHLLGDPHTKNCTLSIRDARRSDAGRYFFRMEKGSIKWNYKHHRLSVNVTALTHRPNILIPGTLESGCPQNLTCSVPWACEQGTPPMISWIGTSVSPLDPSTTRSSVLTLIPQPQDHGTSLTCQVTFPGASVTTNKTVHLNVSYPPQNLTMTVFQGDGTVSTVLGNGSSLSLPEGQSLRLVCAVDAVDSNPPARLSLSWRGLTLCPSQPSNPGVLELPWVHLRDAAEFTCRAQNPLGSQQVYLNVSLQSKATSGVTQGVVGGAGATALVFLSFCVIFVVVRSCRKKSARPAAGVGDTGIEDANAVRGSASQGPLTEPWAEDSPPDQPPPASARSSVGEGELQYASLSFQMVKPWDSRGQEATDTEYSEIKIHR

Trypanosoma cruzi = assay: Trypanosoma cruzi phosphomannomutase and mannose-1-phosphate guanylyltransferase assay; assay type: functional; conditions: 10 µM
[4] = biological target: T2, Arginase-2, mitochondrial (Homo sapiens) (UniProt P78540); assay: in vitro enzyme assay to detect the production of urea directly proportional to the activity of Arginase II; assay type: functional; also: in the data most compounds retested in dose-response had high values
T2 sequence (whole entry): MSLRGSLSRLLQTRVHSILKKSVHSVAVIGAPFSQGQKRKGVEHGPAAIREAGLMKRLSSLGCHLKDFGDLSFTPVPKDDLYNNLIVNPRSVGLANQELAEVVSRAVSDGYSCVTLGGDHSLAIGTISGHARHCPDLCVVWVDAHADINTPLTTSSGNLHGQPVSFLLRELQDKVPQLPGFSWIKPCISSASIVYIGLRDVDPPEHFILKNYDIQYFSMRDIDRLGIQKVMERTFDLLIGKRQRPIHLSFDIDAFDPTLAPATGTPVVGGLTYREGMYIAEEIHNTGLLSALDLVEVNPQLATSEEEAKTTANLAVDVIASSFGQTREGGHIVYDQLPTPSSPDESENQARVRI

[5] = biological target: T3, Proteasome subunit beta (Trypanosoma cruzi) (UniProt O96673); assay: Trypanosoma cruzi proteasome chymotrypsin-like activity (TcProtChymo) assay.; also: in the data most compounds retested in dose-response had high values; assay type: functional; conditions: 9.37 µM
T3 sequence (whole entry): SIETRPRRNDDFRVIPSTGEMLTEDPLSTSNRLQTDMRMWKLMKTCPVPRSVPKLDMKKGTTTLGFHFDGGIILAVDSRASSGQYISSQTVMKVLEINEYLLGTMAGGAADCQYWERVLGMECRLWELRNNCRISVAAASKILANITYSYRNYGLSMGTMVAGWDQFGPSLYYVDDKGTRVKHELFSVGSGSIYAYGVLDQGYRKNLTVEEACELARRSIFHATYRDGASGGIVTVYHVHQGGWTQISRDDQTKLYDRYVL

N/A = assay: Trypanosoma cruzi proteasome luciferase counter-screen; assay type: functional; conditions: 9.37 µM
Homo sapiens = organism: Homo sapiens; assay: To identify inhibition of the IFN signalling (Jak-Stat) pathway via expression of an eGFP reporter gene under the control of an IFN-stimulated response element (ISRE) containing MxA promoter.; assay type: functional; conditions: 30 µM
[6] = biological target: T4, Tyrosyl-tRNA synthetase, putative (Trypanosoma cruzi (strain CL Brener)) (UniProt Q4DSP6); assay: Trypanosoma cruzi tyrosyl tRNA synthetase (TcYRS) _High Tyrosine SOP; assay type: functional; conditions: 30 µM; also: in the data most compounds retested in dose-response had high values
T4 sequence (whole entry): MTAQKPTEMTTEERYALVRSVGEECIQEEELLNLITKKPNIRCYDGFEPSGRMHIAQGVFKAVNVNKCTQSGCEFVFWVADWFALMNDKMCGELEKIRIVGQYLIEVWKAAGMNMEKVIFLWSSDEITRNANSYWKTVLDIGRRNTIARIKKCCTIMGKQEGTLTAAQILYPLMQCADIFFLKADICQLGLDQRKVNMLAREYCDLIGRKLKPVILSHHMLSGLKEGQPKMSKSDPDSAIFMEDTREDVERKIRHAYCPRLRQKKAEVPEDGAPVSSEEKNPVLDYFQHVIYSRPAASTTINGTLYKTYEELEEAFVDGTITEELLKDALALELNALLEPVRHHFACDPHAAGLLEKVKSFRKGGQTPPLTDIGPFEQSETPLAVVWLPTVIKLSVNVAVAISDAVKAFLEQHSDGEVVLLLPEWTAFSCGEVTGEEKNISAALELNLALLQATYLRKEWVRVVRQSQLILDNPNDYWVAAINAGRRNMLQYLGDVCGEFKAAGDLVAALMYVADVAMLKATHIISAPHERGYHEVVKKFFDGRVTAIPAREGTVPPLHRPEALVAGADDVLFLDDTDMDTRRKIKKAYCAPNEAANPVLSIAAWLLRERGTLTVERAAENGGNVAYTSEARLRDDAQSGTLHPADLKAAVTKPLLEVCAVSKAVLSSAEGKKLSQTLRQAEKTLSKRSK

[7] = biological target: T4, Tyrosyl-tRNA synthetase, putative (Trypanosoma cruzi (strain CL Brener)); assay: Trypanosoma cruzi tyrosyl tRNA synthetase (TcYRS) SOP; assay type: functional; conditions: 30 µM
[8] = biological target: Chromo domain-containing protein 1 (Saccharomyces cerevisiae (strain ATCC 204508 / S288c) (Baker's yeast)) (UniProt P32657); assay: ScCHD-1 Enzyme Inhibition Assay; assay type: functional; conditions: 30 µM; also: in the data most compounds retested in dose-response had high values
Chromo domain-containing protein 1 (Saccharomyces cerevisiae (strain ATCC 204508 / S288c) (Baker's yeast)), sequence (P32657 whole entry, the tested form may be a part): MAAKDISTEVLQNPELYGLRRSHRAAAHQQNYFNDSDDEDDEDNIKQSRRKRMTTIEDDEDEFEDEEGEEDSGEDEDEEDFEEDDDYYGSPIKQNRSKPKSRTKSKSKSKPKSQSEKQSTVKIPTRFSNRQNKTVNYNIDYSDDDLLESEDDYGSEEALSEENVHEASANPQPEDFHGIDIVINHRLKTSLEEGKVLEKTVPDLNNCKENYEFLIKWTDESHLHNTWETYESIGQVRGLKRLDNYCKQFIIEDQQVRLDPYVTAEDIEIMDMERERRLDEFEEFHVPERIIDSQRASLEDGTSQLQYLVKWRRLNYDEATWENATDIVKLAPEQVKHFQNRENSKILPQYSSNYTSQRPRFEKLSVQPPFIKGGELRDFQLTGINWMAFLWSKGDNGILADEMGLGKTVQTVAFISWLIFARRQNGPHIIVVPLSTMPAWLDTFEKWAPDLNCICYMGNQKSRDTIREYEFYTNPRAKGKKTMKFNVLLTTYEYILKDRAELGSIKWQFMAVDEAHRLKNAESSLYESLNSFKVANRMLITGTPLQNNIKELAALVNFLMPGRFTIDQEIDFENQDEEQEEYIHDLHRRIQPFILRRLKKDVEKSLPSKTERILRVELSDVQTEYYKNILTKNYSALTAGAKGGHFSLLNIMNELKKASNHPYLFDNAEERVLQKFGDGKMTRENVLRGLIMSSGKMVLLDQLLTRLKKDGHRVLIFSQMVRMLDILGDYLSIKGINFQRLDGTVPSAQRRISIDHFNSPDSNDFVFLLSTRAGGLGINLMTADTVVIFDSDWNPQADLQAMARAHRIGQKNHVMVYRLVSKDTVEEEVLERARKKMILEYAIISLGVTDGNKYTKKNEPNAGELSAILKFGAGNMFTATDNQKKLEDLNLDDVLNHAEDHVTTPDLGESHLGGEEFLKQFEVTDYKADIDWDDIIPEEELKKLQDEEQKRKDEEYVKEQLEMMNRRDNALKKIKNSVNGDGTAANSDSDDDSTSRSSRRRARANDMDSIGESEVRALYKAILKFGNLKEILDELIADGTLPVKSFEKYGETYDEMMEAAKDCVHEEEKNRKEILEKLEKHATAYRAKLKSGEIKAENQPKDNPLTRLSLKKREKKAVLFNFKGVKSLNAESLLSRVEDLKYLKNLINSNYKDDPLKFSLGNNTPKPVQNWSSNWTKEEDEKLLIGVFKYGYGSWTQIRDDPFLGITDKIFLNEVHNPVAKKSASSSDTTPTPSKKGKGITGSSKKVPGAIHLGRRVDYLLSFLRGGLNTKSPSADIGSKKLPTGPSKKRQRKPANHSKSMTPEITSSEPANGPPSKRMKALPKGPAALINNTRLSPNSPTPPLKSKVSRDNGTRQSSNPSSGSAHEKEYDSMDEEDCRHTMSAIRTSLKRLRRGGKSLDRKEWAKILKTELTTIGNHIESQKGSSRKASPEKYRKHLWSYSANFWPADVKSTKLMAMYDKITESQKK

[9] = biological target: AMP-activated protein kinase, AMPK (Homo sapiens) (UniProt P54646+O43741+P54619+Q9UGJ0+Q9Y478+Q13131+Q9UGI9); assay: AMP-dependent Kinase enzyme assay. An in vitro enzyme assay that detects ADP turnover that is directly proportional to AMPK activity. This uses naive AMPK that is activated during the assay with MK-8722; assay type: functional; conditions: 30 µM

| SMILES | Percent Effect [1] [%] | Percent Effect [2] [%] | Percent Effect [3] [%] | Percent Effect (Trypanosoma cruzi) [%] | Percent Effect ([4]; 33.3 µM) [%] | Percent Effect [5] | Percent Effect (N/A) | Percent Effect (Homo sapiens) [%] | Percent Effect [6] [%] | Percent Effect [7] [%] | Percent Effect [8] [%] | Percent Effect [9] [%] | Percent Effect ([4]; 30 µM) [%] |
| --- | --- | --- | --- | --- | --- | --- | --- | --- | --- | --- | --- | --- | --- |
| COCc1noc(-c2ccc(N3CCCCC3CO)nc2)n1 (stereo unspecified) | -2.04 | -5.41 | 7.35 | -0.485 | 6.64 | 62% and 48.5% and 57.3% | 26.9% | 2.19 | 0.532 | 0 | -0.226 |  |  |
| CC(=O)N(Cc1noc(C)n1)C1CCN(CCOc2ccccc2)C1 (stereo unspecified) | -2.68 | 13 | 0.712 | -1.68 | -0.615 | 17.9% |  | -1.33 | 7.84 | 21.2 | -7.28 |  |  |
| NC(=O)c1ccc2c(c1)nc1n2CCN(Cc2ccccc2)C1 | -6.79 | 15.8 | 5.68 | 3.8 | -20.1 | 12% |  | 5.05 | 4.25 | 10.4 | 6.79 | 5.45 |  |
| Cc1csc(N2CCN(C(=O)CCc3nccs3)CC2)n1 | -6.78 | 8.11 | 7.91 | 3.11 | -17.2 | 5.59% |  | 11.7 | 12.3 | 28.4 | -11.1 | -8.38 |  |
| CC(=O)N(Cc1ncc(C)o1)C1CCN(CCCc2cnn(C)c2)C1 (stereo unspecified) | -1.84 | 18.7 | -5.35 | 1.41 | -3.99 | 26.2% |  | 2.97 | 4.74 | 12.8 | -12.6 |  |  |
| CCNC(=O)c1ccnc(NCC2COc3cc(OC)ccc3C2)c1 (stereo unspecified) | -6.93 | 5.41 | 2.93 | -3.78 | -1.05 | 23.6% |  | 24.8 | 2.66 | 7.32 | -4.55 |  | 0.54 |
| Cn1ccnc1CN1CCCN(C(=O)c2ccc(Cl)o2)CC1 | -4.86 | 0 | 4.15 | 1.4 | 1.44 | 3.13% |  | -16.8 | 2.46 | 1.24 | 0.744 | -1.55 |  |
| c1ccc(-c2ccc(C3CNCCO3)nc2)cc1 (stereo unspecified) | -1.91 | 14.7 | -4.38 | -2.37 | -3.1 | 41% and 49.8% and 42.6% | 18% and 21% | -23.6 | 3.17 | 7.5 | -25.7 |  |  |
